# Data reported in PubChem BioAssay AID651871 (Sanford-Burnham Center for Chemical Genomics, 2012).
# Values joined by “and” are separate entries in the source; they are usually repeats but may differ in a detail not shown here. Equal values may be shown once.
# Test system: HL-1
# Assay: cardiomyocyte survival under oxidative or metabolic stress – cell-based, panel, H9c2 and HL-1, ATP luminescence, set 2, SAR follow-up (AID 651871);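 also: cells exposed to stressor for 2 h before ATP readout; reference of the scale not given here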
# Conditions: H9c2/HL-1 cardiomyocytes, 2-deoxyglucose stress, with 2-deoxyglucose, run 2, at 79 µM (top of the series)
row,Compound,activity (protection/inhibition)
1,CCOC(=O)c1cccc(NC(=O)CNC(=O)c2cc(-c3cc(OC)c(OC)c(OC)c3)nc3ccccc23)c1,75.9%
2,COc1ccc2nc(-c3cc(OC)c(OC)c(OC)c3)cc(C(=O)NCC(=O)Nc3ccc(C(C)=O)cc3)c2c1,54.8%
3,COc1ccc2c(c1OC)C(=O)N1c3ccccc3C(=O)N(Cc3cccc(Cl)c3Cl)C21 (stereo not drawn),27.7% and -9.62%
